For 47 compounds, Potency results are on record in PubChem BioAssay AID1645870 (National Center for Advancing Translational Sciences (NCATS), 2021).

Where “and” joins values, the source holds several entries; their conditions need not be identical. Identical values can stand only once. Hit rate of the full screen: of about 59,000 compounds, about 1,500 (2.5%) were called active. A call without a number means that no potency is given here. Another 10% or so got no clear call; they are omitted. Calls come from the whole dose curve; as a rule, active = well fitted inhibition curve with a large enough effect; inconclusive = small, poorly fitted or top-dose-only effect; inactive = flat fitted curve, though single readings scatter. The full list was thinned out, with actives kept by preference. Some structures have more than one record in an assay (separate samples or runs), and their calls can disagree.
Potency is the fitted concentration of half-maximal effect.

N-terminal Xaa-Pro-Lys N-methyltransferase 1 (Homo sapiens), sequence (Q9BV86 whole entry, looked up): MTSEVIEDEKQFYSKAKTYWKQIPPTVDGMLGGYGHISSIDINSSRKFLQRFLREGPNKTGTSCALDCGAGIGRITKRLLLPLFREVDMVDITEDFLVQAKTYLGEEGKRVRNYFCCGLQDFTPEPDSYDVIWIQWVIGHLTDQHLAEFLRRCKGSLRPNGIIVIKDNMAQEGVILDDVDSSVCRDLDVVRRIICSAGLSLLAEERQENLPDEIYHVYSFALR

The target of the experiment is N-terminal Xaa-Pro-Lys N-methyltransferase 1 (Homo sapiens) (UniProt Q9BV86). The experiment is described as follows: Primary qHTS for Inhibitors of N-terminal methyltransferase 1 (NTMT1): MTaseGlo Assay. Note: nearly all actives have a fitted effect of over 65% in size. The settings on record: NTMT1 MTase-Glo SAH luminescence, purified enzyme; series mostly up to 114 µM. An excerpt:
Assay Submitter (PI): Rong Huang Ph.D.
Purdue University, West Lafayette, IN 47907
The N-terminal methytransferase 1 is the first methyltransferase that methylates protein alpha-N-amines and plays an important role in regulating cell mitosis, chromatin interactions and DNA repair. It is observed to be over-expressed in various cancer patient tissues like malignant melanoma and colorectal cancer tissues. Knockdown of NTMT1 in cancer cells causes cell mitotic defects and enhances sensitivity to DNA damaging chemotherapeutics. […] These critical cellular processes in which NTMT1 is implicated, coupled with emerging links to cellular dysfunction, strengthen the inference that NTMT1 is a compelling novel anticancer target. Progress have been made in understanding the molecular properties of NTMT1 and the biological consequences of protein alpha-N-terminal methylation, but there are no specific small molecule probes available for NTMT1 to fully characterize its MTase activity. To address this unmet need, a panel of assay is created and established to enable quantitative high-throughput screening (qHTS) for novel, potent, and selective small molecule NTMT1 inhibitors. Two orthogonal qHTS that use different reagents (ThioGlo vs. MTaseGlo) are developed for primary robotic screening against the NCATS chemical library of more than 400,000 small molecules. Identified inhibitors are reacquired, validated, and further characterized.
MTaseGlo Assay is a luminescence screen that measure the activity of methyltransferases based on the reaction product S-adenosyl homocysteine (SAH). The substrate SAM is converted to SAH upon enzyme activation. MTase-Glo reagent and detection solution convert SAH to ATP and measure the light from the luciferase reaction.
Materials: NTMT1 enzyme, substrate SPKRIA, control peptide RCC1-6 is provided by the Huang laboratory.
SEQUENCE No. (e.g., 1, 2, 3, etc.); […] (e.g., Cells, Incubation, Reagent, etc.); VALUE; DESCRIPTION
1; Enzyme; 3 uL; Dispense enzyme mixture (final concentrations of 125 nM NTMT1 and 100 uM SAM) into Greiner 1536-well white / solid bottom assay plate (Greiner Bio One, Monroe, NC).
2; Compounds; 23 nL; Compounds and controls were transferred via a Kalypsys Pin Tool (Wako USA) equipped with a 1536-slotted pin array (Wako Automation, Richmond, VA)
3; Incubation; 15 min; Incubate at room temperature
4; Substrate; 1 uL; Dispense 1 uL of substrate at final concentration of 1 uM. Buffer solution was dispensed in control wells. The assay plate was covered with metal lids.
5; Incubation; 30 min; Incubate at room temperature, protected from lights.
6; Reagent; 1 uL; Dispensed 5x MTase-Glo detection reagent (R) into the assay plate. The plate was covered with metal lids.
7; Incubation; 30 min; Incubate the assay plates at room temperature in the dark to allow for SAH to be converted to ADP.
8; Reagent; 5 uL; Dispense 5 uL of 1x MTase-Glo Detection Solution (R) to allow for ADP to be converted to ATP which was then detected with a luciferase reaction.
9; Centrifuge; 15 sec; Centrifuge the assay plate for 15 seconds at 1000 RPM.
10; Incubation; 30 min; Assay plates were incubation at room temperature in the dark.
11; Detection; Luminescence; Plates were read on ViewLux detector (PerkinElmer). Data were normalized to no-enzyme (0% activity) and no-inhibitor (DMSO; 100%) controls, and the resulting percent inhibition data were fitted to a 4-parameter Hill equation using GraphPad Prism.
As to `CC(C)c1ccccc1SC1=NS(=O)(=O)c2ccccc21`, the Potency entry was “inactive”.

As to `Oc1c(Cl)cc(Cl)c(Cl)c1Cc1c(O)c(Cl)cc(Cl)c1Cl`, the Potency was 31.6 µM (active).

For the compound `O=C(Nc1ccc(Cl)c(Cl)c1)Nc1nnc(C2CCCCC2)s1`, the Potency result is “inactive”.

Turning to `COc1ccc(OCC(=O)Nc2cccc(C(=O)OCc3cc(=O)n4nc(C)sc4n3)c2)cc1`, the Potency is 50.1 µM (active).

Consider `c1nc(N2CCOCC2)c2cc(-c3ccc4c(c3)OCO4)ccc2n1`, for which the Potency is 12.6 µM (active).

Consider `CCN(CC)c1ccc(NC(=O)CN(C)Cc2c(O)ccc3ccccc23)cc1`, for which the Potency result was “inactive”.

In the case of `Cc1ccc(OCCn2c(CCNC(=O)Cc3cccc4ccccc34)nc3ccccc32)cc1`, the Potency entry was “inactive”.

On to `O=[S+]([O-])(c1ccc(OC(F)(F)F)cc1)N1CCN([S+](=O)([O-])c2ccc3c(c2)OCCO3)CC1`, for which the Potency result is “inactive”.

Turning to `CCCn1c(-c2ccc(F)cc2)nc2c(NCC3CCCN3CC)nc(C)nc21` (configuration not stated), the Potency result is “inactive”.

`CCCn1c(C)nc2c(NCCCCN(CC)CC)nc(C)nc21`: the Potency result is “inactive”.

Regarding `Cc1cc(C)n2ncc(C(=O)Nc3ccc4c(c3)OCCO4)c2n1`, the Potency entry is “inactive”.

As for `COc1cccc(C(=O)Nc2ccc3nc4n(c(=O)c3c2)CCCCC4)c1`, the Potency was 50.1 µM (active).

As for `COc1cccc(CNc2ccc(S(=O)(=O)Nc3cccs3)cc2)c1O`, the Potency result is “inactive”.

Regarding `O=C(C[C@H]1CC[C@@H](C(=O)Nc2ccc(S(=O)(=O)Nc3nccs3)cc2)C1)c1ccccc1`, the Potency entry was “inactive”.

With `O=C(Nc1ccc(S(=O)(=O)N2CCC(c3nc4ccccc4s3)CC2)cc1)c1ccccc1F`, the Potency entry was “inactive”.

Take `COc1cc(NC(=O)c2cc3ccc4cccnc4c3[nH]2)cc(OC)c1OC`: the Potency result is “inactive”.

In the case of `CN1C(=O)[C@@H](NC(=O)c2n[nH]c(Cc3ccccc3)n2)COc2ccccc21`, the Potency entry was “inactive”.

For the compound `Cc1ccc(N2CCN(C(=S)Nc3cc(C)ccn3)CC2)cc1`, the Potency is 79.4 µM (active).

Take `CC(Cc1cnccn1)Nc1cnc2c(O)ccc(C(=O)O)c2c1` (configuration not stated): the Potency result was “inactive”.

Regarding `CC(C)(C)OC(=O)N1CCN(c2ccc(NCc3ccc4c(-c5ccc(F)cc5)cc(=O)oc4c3)cc2)CC1`, the Potency entry is “inactive”.

Take `Cc1cc(C)c(/C=C2\C(=O)Nc3ccccc32)[nH]1`: the Potency result was “inactive”.

As to `CCC(C(=O)Nc1cccc(Cl)c1C)n1nc(-c2ccc(C)cc2)ccc1=O` (configuration not stated), the Potency was 79.4 µM (active).

Consider `CN(C)CC(=O)NC1CCCc2c1cnn2-c1ccc(F)cc1F` (configuration not stated), for which the Potency entry was “inactive”.

Consider `Cc1cc(C)cc(OC(C)C(=O)Nc2nc3c(s2)CCCC3)c1` (configuration not stated), for which the Potency entry is “inactive”.

`O=S(=O)(NCC1CN(S(=O)(=O)c2ccc3c(c2)OCCO3)C1)c1c(F)cccc1F`: the Potency result was “inactive”.

Consider `Nc1ccc2c(=O)n3nc(Nc4ccc5c(c4)CCC5)sc3nc2c1`, for which the Potency entry was “inactive”.

In the case of `CCOc1ccc(CCNC(=O)c2cc3ccccc3n2Cc2ccc(Cl)c(F)c2)cc1OCC`, the Potency entry is “inactive”.

With `CCn1c(=O)c2cc(C(=O)NCCc3ccc(Cl)cc3)sc2c2ccccc21`, the Potency entry is “inactive”.

Consider `COc1ccc(C2Nc3ccccc3C(=O)N2Cc2ccc(CNC(=O)CO)cc2)cc1COc1ccc(NC(C)=O)cc1` (configuration not stated), for which the Potency entry is “inactive”.

In the case of `COc1ccc(CC(=O)Nc2ccc(-c3nc4ccccc4s3)c(C)c2)cc1`, the Potency entry is “inactive”.

For `COc1ccc(C[C@H](C(=O)O)N2C(=O)c3ccc(C(=O)O)cc3C2=O)cc1`, the Potency entry is “inactive”.

As to `O=S(=O)(Nc1cccc2ccccc12)c1ccc(NCc2ccc(Br)cc2O)cc1`, the Potency result is “inactive”.

Consider `COc1ccc(Cn2ccn(Cc3cccc(OC)c3)c(=O)c2=O)cc1`, for which the Potency entry was “inactive”.

For `Cc1cc(C2N=C(Nc3nc4ccccc4o3)NC3=C2C(=O)CCC3)n[nH]1` (configuration not stated), the Potency entry is “inactive”.

Turning to `COC(=O)c1ccc(NC(=O)CSc2n[nH]c(-c3ccccc3)n2)cc1`, the Potency entry is “inactive”.

`O=C(Nc1ccc(Cl)c(Cl)c1)Nc1nnc(-c2ccc(F)cc2)s1`: the Potency result was “inactive”.

With `COC(=O)c1cccc(Cn2nnc3sc4c(c3c2=O)CCC(C(C)(C)C)C4)c1` (configuration not stated), the Potency result is “inactive”.

For the compound `O=C(Nc1ccc([S+](=O)([O-])Nc2nccs2)cc1)c1ccn[nH]1`, the Potency entry was “inactive”.

As for `N#CN1CCC(NS(=O)(=O)c2cccc(F)c2)C1` (configuration not stated), the Potency entry was “inactive”.

As to `CC(C)(C)c1nc(-c2cccc(NS(=O)(=O)c3c(F)cccc3F)c2F)c(-c2ccnc(N)n2)s1`, the Potency entry is “inactive and 39.8 µM (active)”.

On to `Cc1cccc2nc(-c3ccc(Cl)s3)c(Nc3ccc4c(c3)OCCO4)n12`, for which the Potency is 1.78 µM (active).

With `Cc1ccc(S(=O)(=O)NC(N)=NCCC[C@@H](NC(=O)CNC(=O)c2ccccc2)C(=O)Nc2cc(C(F)(F)F)ccc2Cl)cc1`, the Potency result was “inactive”.

Consider `Cc1cccc(C2N=C(Nc3nc4ccccc4o3)NC3=C2C(=O)CCC3)c1` (configuration not stated), for which the Potency result is “inactive”.

For `COc1cccc(OC2=NS(=O)(=O)c3ccccc32)c1`, the Potency entry is “inactive”.

Regarding `O=C(Nc1nc(-c2ccccc2)cs1)c1ccccc1-n1cnnn1`, the Potency entry is “inactive”.

Turning to `C[S+](=O)([O-])c1ccc(-c2ccc(=O)n(CC(=O)NCCc3ccccc3)n2)cc1`, the Potency result was “inactive”.

For the compound `CCOC(=O)C1CCN(C(=O)C(C)(C)NC(=O)Nc2ccc(F)c(F)c2)CC1`, the Potency entry is “inactive”.
